The nature of assay [1]: qHTS assay to identify small molecule antagonists of the estrogen related receptor (ERR) signaling pathway from Tox21 library - cell viability counter screen (AID 1224834). Also: nearly all actives have a fitted effect of over 30% in size. An outline of the steps: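 Fluorescence from CellTiter-Fluor gives the viability read-out, taken 30 min after reagent addition. Before that, ERR cells seeded 6 h earlier were incubated with compounds for 17.5 h at 37 C.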

Assay [2] addresses Luciferin 4-monooxygenase (Photinus pyralis) (UniProt P08659). Description: qHTS assay to identify small molecule inhibitors of firefly luciferase (AID 1224835). Also: nearly all actives have a fitted effect of over 25% in size. An outline of the steps: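 Inhibition of purified Photinus luciferase is measured by luminescence. Substrate levels (D-luciferin, ATP) sit at their KM values. Each compound is tested in a concentration series.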
A general note: In qHTS, concentration-response curves come from the screen itself.

Assay [3] can be described thus: qHTS assay to identify small molecule agonists of the constitutive androstane receptor (CAR) signaling pathway - cell viability counter screen (AID 1224836). Also: nearly all actives have a fitted effect of over 45% in size. In outline:
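HepG2 cells stably carrying hCAR and a CYP2B6-2.2kb reporter were plated 4 h, then given compounds at 15 concentrations plus PK11195 (final 0.75 uM). After 23 h at 37 C, viability was read by CellTiter-Fluor fluorescence.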

Assay [4] in a line: qHTS assay to identify small molecule antagonists of the constitutive androstane receptor (CAR) signaling pathway - cell viability counter screen (AID 1224837). Also: nearly all actives have a fitted effect of over 45% in size. In outline: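 HepG2-CYP2B6-hCAR cells, 2500/well, 4 hr pre-incubation; compound titration, 15 conc.; CITCO 50 nM final; 23 hr, 37 C/5% CO2; CellTiter-Fluor, fluorescence intensity.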
A short description of assay [5]: qHTS assay to identify small molecule antagonists of the estrogen related receptor signaling pathway with the pleiotropic PPARgamma coactivator (PGC) from Tox21 10K library - cell viability counter screen (AID 1224840; active = well fitted cell-killing curve with a large enough effect in the repeat runs, not every such curve was filed as active; also: nearly all actives have a fitted effect of over 40% in size). An outline of the steps:
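PGC/ERR cells, 2,000/well; 6 h pre-incubation 37 C/5% CO2; cpd in DMSO via pin tool; 17.5 h 37 C; CellTiter-Fluor, 30 min; fluorescence.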

Assay [6] addresses Thyrotropin receptor (Homo sapiens) (UniProt P16473). Description: qHTS assay to identify small molecule agonists of the thyroid stimulating hormone receptor (TSHR) signaling pathway (AID 1224843; calls by dose curve; also: nearly all actives have a fitted effect of over 45% in size). In outline:
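Screening of the Tox21 10K collection used HEK293 cells engineered with TSHR at 800 cells per well. After a 30-min room-temperature compound exposure, HTRF cAMP reagents were added and fluorescence recorded 1 h later.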

Assay [7] is described as follows: qHTS assay to identify small molecule agonists of the hypoxia (HIF-1) signaling pathway - cell viability counter screen (AID 1224844; calls by dose curve; also: nearly all actives have a fitted effect of over 50% in size). In outline:
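ME-180 HRE-bla cells, 2,000/well, 0.5% dialyzed FBS; 5 hr settle, 17 hr compound at 37C/5% CO2; CCF4-AM reporter read first, then CellTiter-Glo luminescence after 30 min RT.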

Assay [8] in a line: qHTS assay to identify small molecule agonists of H2AX (AID 1224845; active = well fitted activation curve with a large enough effect in the signal ratio in the repeat runs, not every such curve was filed as active; the % refers to the signal ratio). An outline of the steps: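 Phospho-H2AX Ser139 measured by HTRF (ex 320 nm; em 665 and 620 nm) after 24 hr antibody incubation. Compounds, 15 concentrations, 0.76% DMSO, were applied to CHO-K1 cells for 3hr at 37C before lysis.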
Assay [9] is described as follows: qHTS assay to identify small molecule agonists of the hypoxia (HIF-1) signaling pathway (AID 1224846; active = well fitted activation curve with a large enough effect in the signal ratio in the repeat runs, not every such curve was filed as active; the % refers to the signal ratio). An outline of the steps: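 Cell line: CellSensor HRE-bla ME-180; 2,000 cells/well; 0.5% dialyzed FBS; 5 h preincubation; DMSO compound pin transfer; 17 h, 37C, 5% CO2; CCF4-AM added; bla FRET signal scored for activation.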
The nature of assay [10]: qHTS assay to identify small molecule agonists of H2AX - cell viability counter screen (AID 1224847; calls by dose curve; also: top concentration of the series differs between compounds; nearly all actives have a fitted effect of over 30% in size). An outline of the steps: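 Wild-type CHO-K1 cells (10% FBS medium) were plated overnight at 37C, exposed to compounds at 15 concentrations for 3 hr at 37C (0.76% DMSO final), and viability was read as CellTiter-Glo luminescence after 30 min at room temperature.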
A short description of assay [11]: qHTS RealTime-Glo MT Cell Viability Assay in HepG2 cells - 24 hour (AID 1224867). Also: nearly all actives have a fitted effect of over 50% in size. An outline of the steps: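 Luminescence read-out: viable HepG2 cells reduce a prosubstrate to a NanoLuc substrate, giving a signal proportional to live cell number. Reads taken at 0, 8, 16, 24, 32 and 40 h of compound exposure at 37 C.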
A short description of assay [12]: qHTS RealTime-Glo MT Cell Viability Assay in HEK293 cells - 32 hour (AID 1224868). Also: top concentration of the series differs between compounds; nearly all actives have a fitted effect of over 50% in size. In outline: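 Nonlytic real-time viability readout: viable cells convert prosubstrate to NanoLuc substrate, giving luminescence proportional to live cell number. HEK293, 600 cells/well, compound added after 5 h, continuous culture at 37 C.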
A short description of assay [13]: A CellTox Green Cytotoxicity Assay to monitor cytotoxicity in HEK293 cells - 0 hour (AID 1224869). Also: nearly all actives have a fitted effect of over 50% in size. An outline of the steps: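 Nonlytic real-time cytotoxicity: HEK293 + CellTox Green reagent plated, 5 h preincubation, pintool compound addition (23 nL in DMSO), 37 C for 40 h, fluorescence measured at successive time points.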
Assay [14] has as its target Nuclear receptor subfamily 1 group I member 3 (Homo sapiens) (UniProt Q14994). Description: qHTS assay to identify small molecule antagonists of the constitutive androstane receptor (CAR) signaling pathway (AID 1224838). Also: nearly all actives have a fitted effect of over 40% in size. An outline of the steps: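 HepG2-CYP2B6-hCAR cells; 4 h pre-incubation; cpd (15 conc) + CITCO 50 nM final; 24 h, 37 C/5% CO2; ONE-Glo, luminescence.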

Assay [15] shares this target. Description: qHTS assay to identify small molecule agonists of the constitutive androstane receptor (CAR) signaling pathway (AID 1224839). Also: nearly all actives have a fitted effect of over 15% in size. An outline of the steps: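 HepG2 cells stably expressing hCAR and a CYP2B6-2.2kb luciferase reporter were treated with compounds at 15 concentrations plus 0.75 uM PK11195 (final) for 24 h at 37 C; luminescence was read after ONE-Glo addition.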

Assay [16] is described as follows: qHTS assay to identify small molecule antagonists of the estrogen related receptor signaling pathway with the pleiotropic PPARgamma coactivator (PGC) from Tox21 10K library (AID 1224841; call rule not given here). In outline: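 PGC/ERR cell line, 2,000 cells/well; 6 h pre-incubation 37 C/5% CO2; compounds (DMSO) pinned in; 18 h, 37 C; One-Glo, 30 min RT; luminescence.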
Assay [17] in a line: qHTS assay to identify small molecule agonists of the estrogen related receptor signaling pathway with the pleiotropic PPARgamma coactivator (PGC) from Tox21 10K library (AID 1224842). Also: nearly all actives have a fitted effect of over 15% in size. An outline of the steps: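 Luminescence from One-Glo (30 min, room temperature) measured after PGC/ERR cells had 18 h at 37 C with pinned compound (23 nL in DMSO). Cells had been seeded at 2,000 per well and pre-incubated 6 h.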

Assay [18] in a line: qHTS assay to identify small molecule antagonists of the estrogen related receptor (ERR) signaling pathway from Tox21 library (AID 1224848). Also: nearly all actives have a fitted effect of over 50% in size. Also: potency is read from the fitted curve at half-maximal effect. In outline: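 Antagonist-mode screen of the Tox21 10K library in an NTP-provided ERR reporter cell line; 18 h compound exposure at 37 C, luminescence measured with ONE-Glo.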
Assay [19] can be described thus: qHTS assay to identify small molecule agonists of the estrogen related receptor (ERR) signaling pathway from Tox21 library (AID 1224849; calls by dose curve; also: nearly all actives have a fitted effect of over 15% in size). As to conditions: ERR reporter cell line, ONE-Glo luciferase, 18 h; at 92.4 µM (top of the series) unless noted. In outline: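 ERR cells, 6 h pre-incubation 37 C/5% CO2; cpd in DMSO pinned; 18 h 37 C; ONE-Glo added, 30 min RT; luminescence read. Agonist mode, qHTS.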

Unmarked numbers belong to inactive results. Inconclusive results are not listed. Active and inactive are the calls of the source. Unless noted, calls follow the shape of the dose curve; as a rule, active = well fitted curve in the direction sought with a large enough effect in the repeat runs; inconclusive = weak or mixed curves; inactive = no such curve, though single readings can be large; an effect the other way counts as inactive or inconclusive.
% is scaled to controls: 0 for no effect and ±100 for the full control effect.

Thyrotropin receptor (Homo sapiens), sequence (P16473 whole entry, looked up): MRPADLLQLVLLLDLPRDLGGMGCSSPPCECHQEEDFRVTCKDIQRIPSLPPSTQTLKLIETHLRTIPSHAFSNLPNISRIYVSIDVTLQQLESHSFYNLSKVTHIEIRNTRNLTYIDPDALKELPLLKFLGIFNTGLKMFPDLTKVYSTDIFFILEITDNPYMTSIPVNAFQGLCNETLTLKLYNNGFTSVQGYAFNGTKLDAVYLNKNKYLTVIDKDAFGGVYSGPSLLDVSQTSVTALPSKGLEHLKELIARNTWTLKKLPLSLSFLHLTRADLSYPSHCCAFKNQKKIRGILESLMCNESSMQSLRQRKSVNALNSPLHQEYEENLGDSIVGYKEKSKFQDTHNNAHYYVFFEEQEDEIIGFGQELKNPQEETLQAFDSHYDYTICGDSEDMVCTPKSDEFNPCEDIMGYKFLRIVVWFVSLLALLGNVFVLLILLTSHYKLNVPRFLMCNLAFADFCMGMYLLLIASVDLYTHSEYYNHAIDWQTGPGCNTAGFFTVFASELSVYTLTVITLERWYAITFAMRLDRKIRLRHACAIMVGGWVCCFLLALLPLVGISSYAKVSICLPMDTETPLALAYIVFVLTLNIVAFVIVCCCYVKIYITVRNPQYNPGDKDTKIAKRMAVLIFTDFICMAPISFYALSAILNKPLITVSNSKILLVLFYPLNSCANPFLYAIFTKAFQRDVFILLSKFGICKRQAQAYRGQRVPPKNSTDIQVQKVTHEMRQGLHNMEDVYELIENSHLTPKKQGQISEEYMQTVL
Nuclear receptor subfamily 1 group I member 3 (Homo sapiens), sequence (Q14994 whole entry, looked up): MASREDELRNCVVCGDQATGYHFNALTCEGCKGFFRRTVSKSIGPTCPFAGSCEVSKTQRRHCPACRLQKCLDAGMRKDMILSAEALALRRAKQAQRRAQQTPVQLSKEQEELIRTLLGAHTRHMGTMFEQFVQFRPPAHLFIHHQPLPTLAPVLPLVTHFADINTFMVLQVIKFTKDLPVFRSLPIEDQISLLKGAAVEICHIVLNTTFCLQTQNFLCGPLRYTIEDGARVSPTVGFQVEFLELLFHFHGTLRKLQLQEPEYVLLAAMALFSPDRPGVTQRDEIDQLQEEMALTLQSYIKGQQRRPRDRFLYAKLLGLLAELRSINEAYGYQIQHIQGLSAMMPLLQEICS
Luciferin 4-monooxygenase (Photinus pyralis), sequence (P08659 whole entry, looked up): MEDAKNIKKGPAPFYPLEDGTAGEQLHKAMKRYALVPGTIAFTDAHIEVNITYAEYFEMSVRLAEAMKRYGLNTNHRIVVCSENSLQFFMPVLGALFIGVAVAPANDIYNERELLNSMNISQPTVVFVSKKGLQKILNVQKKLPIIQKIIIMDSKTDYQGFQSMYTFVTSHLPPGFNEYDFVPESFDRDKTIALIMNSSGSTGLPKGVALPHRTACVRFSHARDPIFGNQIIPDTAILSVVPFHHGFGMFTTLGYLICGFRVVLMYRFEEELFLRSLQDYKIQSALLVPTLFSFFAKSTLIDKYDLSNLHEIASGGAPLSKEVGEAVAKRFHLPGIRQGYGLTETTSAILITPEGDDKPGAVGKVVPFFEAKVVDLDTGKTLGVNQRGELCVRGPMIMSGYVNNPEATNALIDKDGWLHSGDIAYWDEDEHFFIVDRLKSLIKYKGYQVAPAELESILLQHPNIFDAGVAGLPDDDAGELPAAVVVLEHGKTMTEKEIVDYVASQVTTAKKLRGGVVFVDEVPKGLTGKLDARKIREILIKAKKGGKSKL

Turning to `CN1COCN(Cc2cnc(Cl)s2)/C1=N\[N+](=O)[O-]`, the Potency result in assay [1], in [2], in [3], in assay [4], in assay [5] and in assay [6] was “inactive” in each case. Moreover, the Potency entry in assay [7], in assay [10], in [11] and in assay [12] was “inactive” each time. In addition, the call in assay [8], in assay [9] and in assay [13] was inactive.
Consider `N[C@@H]1C[C@H]1c1ccccc1`, for which the Potency result in [1], in [2], in [3], in [4], in assay [5] and in [6] was “inactive” each time. Moreover, the Potency result in [7], in assay [10], in assay [11] and in assay [12] was “inactive” in each case. Also, the outcome in assay [8] and in assay [13] was inactive.
For `O=CCCl`, the Potency entry in assay [1], in [2], in assay [4], in [14], in assay [15] and in [5] was “inactive” each time. In addition, the Potency result in [6], in assay [7], in assay [10], in assay [11] and in [12] was “inactive” in each case. For the same molecule, the call in assay [8], in assay [9] and in [13] was inactive.
For `CN(CCO)CCO`, the Potency entry in assay [1], in assay [2], in [4], in [14], in assay [15] and in assay [5] was “inactive” each time. Moreover, the Potency result in assay [6], in assay [7], in [10], in assay [11] and in [12] was “inactive” each time. The call in assay [8], in [9] and in assay [13] was inactive.
As for `CC[C@H](N)c1ccccc1`, the Potency result in [1], in assay [2], in [4], in assay [14], in assay [15] and in assay [5] was “inactive” each time. Also, the Potency entry in assay [6], in [7], in assay [10], in assay [11] and in assay [12] was “inactive” throughout. The outcome in [8], in assay [9] and in assay [13] was inactive.
Regarding `CCC(C(N)=O)N1CCCC1=O` (centres undefined), the Potency result in assay [1], in [2], in assay [4], in [14], in [15] and in assay [5] was “inactive” throughout. Besides, the Potency entry in [6], in assay [7], in assay [10], in [11] and in assay [12] was “inactive” throughout. Besides, the molecule was called inactive in assay [9] and in assay [13].
In the case of `COc1cc(CC(C)N)cc(OC)c1OC` (centres undefined), the Potency entry in assay [1], in [2], in [4], in assay [14], in assay [15] and in [5] was “inactive” in each case. The Potency entry in [16], in assay [17], in assay [7], in assay [10], in assay [18] and in assay [11] was “inactive” in each case. Further, the Potency entry in assay [12] is “inactive”. The molecule was called inactive in assay [8], in assay [9] and in [13]. In [19], the activity change, positive = activation was 12.1%.
In the case of `C[C@H](CN1CCOCC1)C(C(=O)N1CCCC1)(c1ccccc1)c1ccccc1`, the Potency result in [1], in [2], in assay [3], in assay [5], in [17] and in assay [7] was “inactive” in each case. For the same molecule, the Potency result in [10] and in assay [11] was “inactive” each time. The call in assay [8], in assay [9] and in assay [13] was inactive. Also, the Potency in assay [18] was 66.3 µM (active). Further, the activity change, positive = activation in assay [19] is -33.1%.
As for `C=CCCC#N`, the Potency result in assay [1], in assay [2], in assay [4], in assay [14], in [15] and in assay [5] was “inactive” in each case. Moreover, the Potency entry in [6], in assay [7], in [10] and in [11] was “inactive” in each case. Moreover, the outcome in assay [8], in assay [9] and in assay [13] was inactive.
Take `NCCOS(=O)(=O)O`: the Potency result in [1], in [2], in [3], in [4], in assay [5] and in [6] was “inactive” in each case. In addition, the Potency result in [7], in assay [10], in [11] and in [12] was “inactive” in each case. For the same molecule, the molecule was classed as inactive in [8], in assay [9] and in [13].
In the case of `C[C@H](N)C(=O)c1ccccc1`, the Potency entry in [1], in [2], in assay [4], in assay [14], in [15] and in [5] was “inactive” each time. Besides, the Potency result in assay [6], in assay [7], in [10], in [11] and in [12] was “inactive” in each case. Moreover, the call in [8] and in [13] was inactive.
